Source: PubChem BioAssay (NCATS)
Records with an inconclusive call do not appear. Where a call stands in place of a potency, no number is given. Values without a mark were called inactive. Calls of active or inactive are those of the source. The call rests on the fitted dose curve; in most records, active means well fitted inhibition curve with a large enough effect; inconclusive means small, poorly fitted or top-dose-only effect; inactive means flat fitted curve, though single readings scatter.

Columns and labels:
[1] = qHTS profiling for inhibitors of Plasmodium falciparum proliferation (AID 504749); further: nearly all actives have a fitted effect of over 60% in size; settings: P. falciparum in erythrocytes, SYBR Green DNA, 72 h
Outline: (§1)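 In a 72 h erythrocytic culture (37 C, humidified, 5% CO2) at 2.5% hematocrit and 0.3% starting parasitemia, compounds were tested; SYBR Green I in detergent lysis buffer stained parasite DNA overnight.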

3D7 = assay: as above; settings: P. falciparum in erythrocytes, SYBR Green DNA, 72 h; series mostly up to 28.7 µM
Outline: as §1

7G8 = assay: as above; settings: P. falciparum in erythrocytes, SYBR Green DNA, 72 h; series mostly up to 28.7 µM
Outline: as §1

AA1029 = assay: as above; settings: P. falciparum in erythrocytes, SYBR Green DNA, 72 h; series mostly up to 28.7 µM
Outline: as §1

AS120 = assay: as above; settings: P. falciparum in erythrocytes, SYBR Green DNA, 72 h; series mostly up to 28.7 µM
Outline: as §1

ATS189 = assay: as above; settings: P. falciparum in erythrocytes, SYBR Green DNA, 72 h; series mostly up to 28.7 µM
Outline: as §1

ATS95 = assay: as above; settings: P. falciparum in erythrocytes, SYBR Green DNA, 72 h; series mostly up to 28.7 µM
Outline: as §1

C2A = assay: as above; settings: P. falciparum in erythrocytes, SYBR Green DNA, 72 h; series mostly up to 28.7 µM
Outline: as §1

CP185 = assay: as above; settings: P. falciparum in erythrocytes, SYBR Green DNA, 72 h; series mostly up to 28.7 µM
Outline: as §1

[2] = at 28.7 µM (top of the series), parasite line A
[3] = at 28.7 µM (top of the series), parasite line B
[4] = at 12.8 µM (top of the series), parasite line A
[5] = at 12.8 µM (top of the series), parasite line B
Potency means the concentration at half of the fitted maximal effect.

## NC/C=C/C(=O)O
[1]; [2]
  activity, negative = inhibition: 13.5%
[1]; [3]
  activity, negative = inhibition: 11.1%
3D7
  Potency: inactive
7G8
  Potency: inactive
AA1029
  Potency: inactive
AS120
  Potency: inactive
ATS189
  Potency: inactive
ATS95
  Potency: inactive
C2A
  Potency: inactive
CP185
  Potency: inactive

## CCOC(=O)c1cnc2c(cnn2CC)c1NN=C(C)C
[1]; [2]
  activity, negative = inhibition: 15.4%
[1]; [3]
  activity, negative = inhibition: -4.13%
3D7
  Potency: inactive
7G8
  Potency: 11.2 µM (active)
AA1029
  Potency: inactive
AS120
  Potency: inactive
ATS189
  Potency: inactive
ATS95
  Potency: inactive
C2A
  Potency: inactive
CP185
  Potency: inactive

## CC(C(=O)O)c1ccc(CC2CCCC2=O)cc1 (stereo not drawn)
[1]; [2]
  activity, negative = inhibition: 0.257%
[1]; [3]
  activity, negative = inhibition: 5.29%
3D7
  Potency: inactive
7G8
  Potency: inactive
AA1029
  Potency: inactive
AS120
  Potency: inactive
ATS189
  Potency: inactive
ATS95
  Potency: inactive
C2A
  Potency: inactive
CP185
  Potency: inactive

## CN1CCN(CC(=O)N2c3ccccc3C(=O)Nc3cccnc32)CC1
[1]; [2]
  activity, negative = inhibition: -7.56%
[1]; [3]
  activity, negative = inhibition: -8.28%
3D7
  Potency: inactive
7G8
  Potency: inactive
AA1029
  Potency: inactive
AS120
  Potency: inactive
ATS189
  Potency: inactive
ATS95
  Potency: inactive
C2A
  Potency: inactive
CP185
  Potency: inactive

## CC(C)(Oc1ccc(CCNC(=O)c2ccc(Cl)cc2)cc1)C(=O)O
[1]; [4]
  activity, negative = inhibition: -1.93%
[1]; [5]
  activity, negative = inhibition: -2.04%
3D7
  Potency: inactive
7G8
  Potency: inactive
AA1029
  Potency: inactive
AS120
  Potency: inactive
ATS189
  Potency: inactive
ATS95
  Potency: inactive
C2A
  Potency: inactive
CP185
  Potency: inactive

## CN(C)C(=O)Oc1ccc[n+](C)c1
[1]; [2]
  activity, negative = inhibition: 4.28%
[1]; [3]
  activity, negative = inhibition: 5.75%
3D7
  Potency: inactive
7G8
  Potency: inactive
AA1029
  Potency: inactive
AS120
  Potency: inactive
ATS189
  Potency: inactive
ATS95
  Potency: inactive
C2A
  Potency: inactive
CP185
  Potency: inactive

## CCc1cccc(N(C)C(N)=Nc2cccc3ccccc23)c1
[1]; [2]
  activity, negative = inhibition: -26.1%
[1]; [3]
  activity, negative = inhibition: -10.7%
3D7
  Potency: inactive
7G8
  Potency: 3.98 µM (active)
AA1029
  Potency: 3.55 µM (active)
C2A
  Potency: inactive

## C[C@H](CS)C(=O)N1CCC[C@H]1C(=O)O
[1]; [2]
  activity, negative = inhibition: -25.9%
[1]; [3]
  activity, negative = inhibition: 10.2%
3D7
  Potency: inactive
7G8
  Potency: inactive
AA1029
  Potency: inactive
AS120
  Potency: inactive
ATS189
  Potency: inactive
ATS95
  Potency: inactive
C2A
  Potency: inactive
CP185
  Potency: inactive

## CC[N+](C)(C)c1cccc(O)c1
[1]; [4]
  activity, negative = inhibition: 14.2%
[1]; [5]
  activity, negative = inhibition: 8.4%
3D7
  Potency: inactive
7G8
  Potency: inactive
AA1029
  Potency: inactive
AS120
  Potency: inactive
ATS189
  Potency: inactive
ATS95
  Potency: inactive
C2A
  Potency: inactive
CP185
  Potency: inactive

## C[N+](C)(C)CCOC(N)=O
[1]; [2]
  activity, negative = inhibition: 16.8%
[1]; [3]
  activity, negative = inhibition: 9.29%
3D7
  Potency: inactive
7G8
  Potency: inactive
AA1029
  Potency: inactive
AS120
  Potency: inactive
ATS189
  Potency: inactive
ATS95
  Potency: inactive
C2A
  Potency: inactive
CP185
  Potency: inactive

## OC(CCN1CCCCC1)(c1ccccc1)C1CCCCC1 (stereo not drawn)
[1]; [2]
  activity, negative = inhibition: -22%
[1]; [3]
  activity, negative = inhibition: -4.19%
3D7
  Potency: inactive
7G8
  Potency: 8.91 µM (active)
ATS189
  Potency: inactive
C2A
  Potency: inactive
CP185
  Potency: inactive

## CCCCNC(=O)NS(=O)(=O)c1ccc(C)cc1
[1]; [2]
  activity, negative = inhibition: 1.62%
[1]; [3]
  activity, negative = inhibition: 0.192%
3D7
  Potency: inactive
7G8
  Potency: inactive
AA1029
  Potency: inactive
AS120
  Potency: inactive
ATS189
  Potency: inactive
ATS95
  Potency: inactive
C2A
  Potency: inactive
CP185
  Potency: inactive

## CSc1ccc(C(=O)c2[nH]c(=O)[nH]c2C)cc1
[1]; [2]
  activity, negative = inhibition: 9.87%
[1]; [3]
  activity, negative = inhibition: 9.86%
3D7
  Potency: inactive
7G8
  Potency: inactive
AA1029
  Potency: inactive
AS120
  Potency: inactive
ATS189
  Potency: inactive
ATS95
  Potency: inactive
C2A
  Potency: inactive
CP185
  Potency: inactive

## CCN1CCC[C@H]1CNC(=O)c1c(O)c(Cl)cc(Cl)c1OC
[1]; [2]
  activity, negative = inhibition: 0.765%
[1]; [3]
  activity, negative = inhibition: 14.7%
3D7
  Potency: inactive
7G8
  Potency: inactive
AA1029
  Potency: inactive
AS120
  Potency: inactive
ATS189
  Potency: inactive
ATS95
  Potency: inactive
C2A
  Potency: inactive
CP185
  Potency: inactive

## O=C(O)CCCCCCCC(=O)O
[1]; [2]
  activity, negative = inhibition: 9.73%
[1]; [3]
  activity, negative = inhibition: 11.2%
3D7
  Potency: inactive
7G8
  Potency: inactive
AA1029
  Potency: inactive
AS120
  Potency: inactive
ATS189
  Potency: inactive
ATS95
  Potency: inactive
C2A
  Potency: inactive
CP185
  Potency: inactive

## FC(F)(F)c1ccccc1-n1ccnc1
[1]; [2]
  activity, negative = inhibition: 11.5%
[1]; [3]
  activity, negative = inhibition: -3.4%
3D7
  Potency: inactive
7G8
  Potency: inactive
AA1029
  Potency: inactive
AS120
  Potency: inactive
ATS189
  Potency: inactive
ATS95
  Potency: inactive
C2A
  Potency: inactive
CP185
  Potency: inactive

## CN(C)CC[C@@H](c1ccc(Br)cc1)c1ccccn1
[1]; [2]
  activity, negative = inhibition: -5.21%
[1]; [3]
  activity, negative = inhibition: 2.6%
3D7
  Potency: inactive
7G8
  Potency: 8.91 µM (active)
ATS189
  Potency: inactive
C2A
  Potency: inactive

## O=C(CCNNC(=O)c1ccncc1)NCc1ccccc1
[1]; [2]
  activity, negative = inhibition: 13.9%
[1]; [3]
  activity, negative = inhibition: 17%
3D7
  Potency: inactive
7G8
  Potency: inactive
AA1029
  Potency: inactive
AS120
  Potency: inactive
ATS189
  Potency: inactive
ATS95
  Potency: inactive
C2A
  Potency: inactive
CP185
  Potency: inactive

## CN(C(=O)CCCOc1ccc2[nH]c(=O)ccc2c1)C1CCCCC1
[1]; [2]
  activity, negative = inhibition: -9.28%
[1]; [3]
  activity, negative = inhibition: 16%
3D7
  Potency: inactive
7G8
  Potency: 11.2 µM (active)
AA1029
  Potency: inactive
AS120
  Potency: inactive
ATS189
  Potency: inactive
ATS95
  Potency: inactive
CP185
  Potency: inactive

## CNC1(C)C2CCC(C2)C1(C)C (stereo not drawn)
[1]; [2]
  activity, negative = inhibition: 6.34%
[1]; [3]
  activity, negative = inhibition: 5.34%
3D7
  Potency: inactive
7G8
  Potency: inactive
AA1029
  Potency: inactive
AS120
  Potency: inactive
ATS189
  Potency: inactive
ATS95
  Potency: inactive
C2A
  Potency: inactive
CP185
  Potency: inactive
